Source: PubChem BioAssay

test system: Sam68 (KHDRBS1); assay: compounds binding KHDRBS1 protein – biochemical, small-molecule microarray, 635 nm fluorescence, primary screen (AID 1125); details: higher = more signal;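 also: score merges 667 nm channel intensity with signal to noise over triplicate slides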

SMILES | composite z-score
CCOC(=O)C[C@H]1[C@H](OC(=O)Cc2ccc3c(c2)OCO3)[C@@H](NC(=O)c2ccc(-c3ccccc3)cc2)c2cc(OCCCO)ccc2N1C(=O)c1ccccc1 | 0.792
CC(c1ccccc1)C(O)C1C=CC2C(=O)NC(=O)C2N1Nc1ccccn1 (centres undefined) | 1.1
COc1ccc(C#Cc2ccc3c(c2)[C@]2(C(=O)N3)[C@H](c3ccc(O)cc3)N3[C@H](c4ccccc4)[C@H](c4ccccc4)OC(=O)[C@H]3[C@@H]2C(=O)NC[C@H](O)c2ccccc2)cc1 | 0.81
O=C1O[C@H](c2ccccc2)[C@H](c2ccccc2)N2[C@H]1[C@@H](C(=O)O)[C@]1(C(=O)Nc3ccc(C#CC4(O)CCCCCC4)cc31)[C@H]2c1ccc(OCCO)cc1 | 1.29
NCCCCCCNC(=O)[C@H]1C[C@H]2C(=O)NCC(=O)N2[C@H]1c1cccc(OCCO)c1 | 1.29
C=CCOC(=O)[C@H]1[C@@H]2C(=O)O[C@@H](c3ccccc3)[C@@H](c3ccccc3)N2[C@@H](c2ccc(OCCOC(=O)[C@@H]3C[C@@H]4C(=O)NCC(=O)N4[C@@H]3c3ccc(O)cc3)cc2)[C@]12C(=O)Nc1ccccc12 | 1.29
[N-]=[N+]=Nc1ccccc1C[C@]1(C(=O)NCCN2CCOCC2)N=C(c2ccc(OCCCO)cc2)O[C@H]1c1ccccc1 | 1.3
CC(C)N1C(=O)C[C@@](C(=O)NCc2ccccc2)(c2ccc([N+](=O)[O-])cc2)[C@H]1c1ccc(CO)cc1 | 1.31
O=C1OCCC/C=C\[C@H]2OC34C=CCN(Cn5nnc6ccccc65)C(=O)[C@H]3N(CCCCCO)C(=O)[C@@H]4C12 (some centres undefined) | -0.445
